# High-throughput results from PubChem.
# NS1 function inh = qHTS Assay for Inhibitors of Influenza NS1 Protein Function; Potency, µM (doses to about 46.1 µM), for the others: top-dose activity, positive = more growth; 270,000 compounds, 0.4% hits; AID 2326, 2010; calls by dose curve; further: potency means the concentration at half of the fitted maximal effect; actives are rising curves; nearly all actives have a fitted effect of over 50% in size
#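 Growth recovery, yeast-based: influenza A NS1 expressed in S. cerevisiae causes slow growth, and suppressors are detected by OD600. The parent strain without NS1 is used as positive control.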
# Pf growth 48h = Primary qHTS for delayed death inhibitors of the malarial parasite plastid, 48 hour incubation; P. falciparum luciferase growth in erythrocytes, 48 h; Potency, µM (series often up to 28.7 µM), without a hit: at the top dose activity change, negative = inhibition, actives largely listed as inhibitors; 310,000 compounds, 5.9% hits; AID 504832, 2011; further: potency means the concentration at half of the fitted maximal effect; on the % scale 0 is the no-effect control and ±100 the full control effect
#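 Compounds are pin-transferred into medium, infected erythrocytes (2% hematocrit, 0.1% parasitemia final) are added, and plates sit one parasite generation at 37 C in 5% CO2. Detection reagent is then added and luminescence measured.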
# Cycloheximide cs = Cycloheximide Counterscreen for Small Molecule Inhibitors of Shiga Toxin; 300,000 compounds, 12% hits; AID 2314, 2010; cell reporter, cycloheximide protein synthesis inhibition counterscreen; max response, %; in the data active means max response mostly above about 13%, no sharp cut-off; inactive means mostly below about 14%; further: read at 38.3 µM for the half of the compounds with a filed dose; 0% is about no effect
# FBPA Giardia inh = qHTS Assay for Inhibitors of Fructose-1,6-bisphosphate Aldolase from Giardia Lamblia | A8B2U2 | 290,000 compounds, 0.71% hits | purified Giardia FBPA | AID 2451, 2010 | Potency, µM (highest dose often 59.6 µM), inactives show top-dose activity, negative = inhibition, hits mostly inhibitors; further: potency means the concentration at half of the fitted maximal effect; on the % scale 0 is the no-effect control and ±100 the full control effect; nearly all actives have a fitted effect of over 55% in size
# Target sequence (A8B2U2 whole entry, looked up): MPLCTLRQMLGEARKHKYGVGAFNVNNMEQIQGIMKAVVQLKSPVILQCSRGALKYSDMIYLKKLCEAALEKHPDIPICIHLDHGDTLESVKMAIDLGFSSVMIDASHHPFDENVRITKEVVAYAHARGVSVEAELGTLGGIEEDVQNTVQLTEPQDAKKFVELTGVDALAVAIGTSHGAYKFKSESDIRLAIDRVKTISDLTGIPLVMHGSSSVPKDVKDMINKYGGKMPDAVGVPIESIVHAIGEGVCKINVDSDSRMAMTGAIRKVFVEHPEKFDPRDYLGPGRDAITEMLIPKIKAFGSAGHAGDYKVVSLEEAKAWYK
#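 40 nM FBPA preincubated 10 min at RT with compound (up to 57.5 uM final), then substrate plus GAPDH/TPI/NAD/arsenate coupling and diaphorase/resazurin added. Fluorescence read after 20 min at RT, 525/598 nm.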
# Shiga inhibitor = A qHTS for Small Molecule Inhibitors of Shiga Toxin; AID 2315, 2010; Vero cells, Shiga toxin protein synthesis inhibition reporter; 290,000 compounds, 9.2% hits; inhibition, % at 38.7 µM; in the data active means inhibition mostly above about 28%, no sharp cut-off; inactive means mostly below about 43%; further: 0% is about no effect
# Pf growth 96h = Primary qHTS for delayed death inhibitors of the malarial parasite plastid, 96 hour incubation | P. falciparum luciferase reporter growth, 96 h | Potency, µM (series often up to 28.7 µM), without a hit: at the top dose activity change, negative = inhibition, actives largely listed as inhibitors | 320,000 compounds, 6.9% hits; further: potency means the concentration at half of the fitted maximal effect; on the % scale 0 is the no-effect control and ±100 the full control effect
#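 Parasite growth measured via integrated firefly luciferase reporter in P. falciparum. Infected erythrocytes at 2% hematocrit, 0.05% parasitemia final were treated 96 hours at 37 C under 5% CO2, and luminescence was read.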
# The depositor's hits bear a star; i = inactive; ? = inconclusive; / = no result shown; [ ] = remark or other dose. A selection: hits, their analogues and other compounds. The true share with any hit is near 21%. Unless noted, the call rests on the fitted dose curve; in most records, active means well fitted curve in the direction sought with a large enough effect; inconclusive means small, poorly fitted or top-dose-only effect, or another doubt; inactive means no such curve, though single readings can be large; an effect the other way counts as inactive or inconclusive.
SMILES,NS1 function inh,Pf growth 48h,Cycloheximide cs,FBPA Giardia inh,Shiga inhibitor,Pf growth 96h
CCCCNc1nc(N(C)c2ccccc2)nc(-n2ccnc2)n1,-151.5%,16.5µM*,-2.5,7.9%,-3.4,0.0%
CCC(Sc1nc2ccccc2c2nc3ccccc3n12)C(=O)NCc1ccco1 (stereo not given),-7.7%,/,0.9,7.7%,-3.1,12.5%
Cc1cc(O)c(C=Nc2cccc(Cl)c2)c(=O)o1,-7.8%,28.1%,-3.8,-13.9%,1.7,0.2%
O=C(NC1CCCCC1)N1CCN(S(=O)(=O)c2ccc(F)cc2)CC1,1.1%,-1.8%,3.0,1.8%,-14.0,?
O=C(Cn1cnc2c(NC(=O)OCc3ccccc3)ncnc21)NCc1ccccn1,/,32.9%,/,/,/,?
CN(CC(=O)NCc1cccnc1)S(=O)(=O)c1ccc(F)cc1,-8.6%,7.0%,-2.2,7.1%,-3.0,?
COc1ccc(Cc2nnc(NC(=O)Nc3cccc(OC)c3)s2)cc1,3.5%,21.7%[0.00184 µM],-5.6,-1.6%,-5.3,24.9%
COc1cccc(Nc2ncc3nc(-c4ccccc4)c(=O)n(C)c3n2)c1,/,/,/,-3.5%,/,/
COC(CNC(=O)c1ccc(CS(=O)(=O)c2c(Cl)cccc2Cl)o1)OC,5.9%,1.2%[0.00184 µM],-4.0,3.8%,-2.3,-25.6%
COc1ccc(Cl)cc1NC(=O)CN(C)C(=O)c1cn(-c2ccccc2)nc1-c1cccnc1,/,?,/,/,/,10.4µM*
Cc1ccc(NC2CCCN(C(=O)CSc3ccccn3)C2)cc1C (stereo not given),1.9%,-7.2%,1.1,/,-10.8,-18.5%
COc1cccc(NC(=O)Nc2cccc(C)n2)c1,-8.5%,108.8%,53.2*,9.3%,91.7*,?
COc1cc(OC)nc(-n2ncc(Br)c(Br)c2=O)n1,-36.0%,?,-8.5,5.1%,-24.1,13.1µM*
COc1ccc(C2/C=C\CN(CC(C)C)C(Cc3ccccc3)C(=O)N2Cc2ccc(F)cc2)cc1 (stereo not given),/,/,98.8*,-0.2%,126.0*,/
CC(C)C[C@@H](CC(=O)N[C@H](CC(=O)N[C@@H]1CCCC[C@H]1C(=O)N[C@H](CC(=O)N[C@@H](CCC(=O)O)CC(=O)O)CC(C)C)C(C)C)NC(=O)[C@@H]1CCCC[C@H]1N,/,/,/,-16.4%,/,/
Cc1ccc2[nH]c(=O)c(C(c3nnnn3C(C)(C)C)N3CCN(C(=O)c4ccco4)CC3)cc2c1 (stereo not given),6.9%,9.28µM*,4.3,/,-18.2,?
CCOC(=O)c1cc[n+](CC(=O)c2ccc(F)cc2)cc1,5.3%,17.2%,5.8,2.0%,4.5,-0.8%
COc1ccc2cc(/C=N/NC(=O)c3c(Cl)cnn3C)c(Cl)nc2c1,-7.9%,-4.5%,-1.5,-6.4%,5.4,20.6%
CCCN1CCN(C(=O)c2ccccc2-c2nc3ccccc3s2)CC1,/,-3.0%,-1.2,5.9%,-15.2,-16.0%
Cc1ccc(C(=O)OCC(=O)NC2CCCCC2)o1,-4.9%,-0.9%,15.0*,/,31.0,42.8%
COc1ccc(C(=O)N2CCC[C@@]3(CCN(C)C3)C2)cc1,/,/,/,-14.3%,/,/
O=S(=O)(c1ccc(F)cc1)N1CCN(c2ncccn2)CC1,-65.6%,2.08µM*,-2.2,-0.1%,-0.9,4.4%
COc1cccc(CN2CCN(c3cccc(C(F)(F)F)c3)CC2)c1OC,-18.1%,-29.0%,-2.4,-24.0%,8.0,/
COc1ccc(NC(=O)c2ccc3c(SCC(=O)O)c4c(nc3c2)CCCC4)cc1Cl,/,?,5.7,25.6%,5.0,?
O=C1c2ccccc2OC2(C=Cc3ccccc3O2)N1Cc1ccccc1 (stereo not given),1.6%,/,-2.9,0.3%,-9.5,4.15µM*
SMILES,NS1 function inh,Pf growth 48h,Cycloheximide cs,FBPA Giardia inh,Shiga inhibitor,Pf growth 96h
COc1cccc(/C=N/Nc2nnc(C)n2N)c1O,-5.8%,-26.3%,17.4,-10.5%,18.8,7.6%
CCc1ccccc1NC(=O)C1CCCN(S(=O)(=O)c2c(C)noc2C)C1 (stereo not given),-56.7%,?,-1.7,8.7%,-3.9,-28.6%
CC(C)(C)N1C(=O)[C@H]2[C@@H]3[C@H](O)[C@H](O)CC(=O)[C@H]3CC[C@H]2C1=O,/,/,/,1.2%[12.9 µM],/,/
Cc1ccc(OCCOCCN2CCCC2)c(Br)c1,-3.2%,3.5%,10.8,-28.6%,10.5,-15.0%
O=C(NC(=S)Nc1ccc(Br)cc1)C1CCC1,-3.1%,10.3%,47.1*,/,102.4*,?
COc1ccc(NC(=O)c2cccc(N3C(=O)c4cccc([N+](=O)[O-])c4C3=O)c2)cc1,1.7%,16.9%,24.3*,/,25.7,25.2%
CCOC(=O)C(=Cc1ccc(OCc2ccc([N+](=O)[O-])cc2)c(OC)c1)C(=O)OCC,-3.0%,?,43.3*,-0.8%,27.5,?
COc1ccccc1CNC(=O)c1cccc(S(=O)(=O)N2CCCC2)c1,/,16.9%,/,/,/,-6.5%
COc1ccc(C2C(C(=O)Nc3cccc(C)n3)c3ccccc3C(=O)N2C)cc1 (stereo not given),0.4%,?,-6.1,4.2%,-37.6,3.7µM*
CCCCCOc1ccc(Br)cc1/C(C)=N/NC1=NCCN1,1.1%,5.22µM*,-5.3,-0.8%,-10.0,?
COc1ccccc1N(C)S(=O)(=O)c1ccc(C(=O)Nc2nccs2)cc1,/,14.7µM*,/,/,/,?
Cc1nn(C)c(C)c1CNC(=O)Nc1cccc(Cl)c1C,/,50.0%,31.8*,0.9%,48.7,69.4%
Cn1c(CCN2CCCCC2)nc2cc(NC(=O)COc3ccc(Cl)cc3)ccc21,-0.2%,?,-5.4,-13.6%,3.0,?
CC(C)c1ccc2nc(N)sc2c1,/,286.5%,25.5*,7.3%,64.1*,i
Cc1cccc(N2CCN(S(=O)(=O)c3c(C)[nH]c(C)c3C(=O)N3CCCC3)CC2C)c1 (stereo not given),-2.2%,-12.4%,21.6,6.9%,-3.8,?
c1coc(CNc2nc(N3CCCCC3)nc3ccccc23)c1,?,6.57µM*,-0.5,-14.5%,-6.8,/
CN(C=O)CP(=O)(O)CCN1CCCC1=O,21.4%,/,/,/,/,/
CN1C2C=C3C(C#N)=C(N)C(C#N)(C#N)[C@@H](c4cccc(F)c4)[C@@H]3C1CC2 (stereo not given in full),10.7%,?,-2.9,?,42.8,0.657µM*
COc1ccc(/C=N/n2c(COc3ccccc3)n[nH]c2=S)cc1OC,4.0%,/,0.3,6.8%,-4.7,-8.2%
COc1ccc(C2C(C(=O)Nc3cc(OC)c(OC)c(OC)c3)c3ccccc3C(=O)N2C)cc1OC (stereo not given),/,11.7µM*,-1.4,2.4%,-12.2,51.3%
CC(C)N(C(C)C)S(=O)(=O)c1ccc(NC(=O)c2cnccn2)cc1,-0.6%,0.0%,2.4,-5.2%,/,?
